Measurements: PubChem BioAssay AID504725 (Broad Institute, 2011)
Measured potencies and affinities stand elsewhere. Activity calls are given as the source filed them. The rule behind the calls is not given here.

These compounds were tested against KSHV LANA C-terminal domain (residues 932-1162) binding to LBS DNA (UniProt O40947) (assay: inhibitors of C-LANA binding to LBS DNA, dose response, biochemical, fluorescence polarization, cherry-picked samples (AID 504725)). Details: MBP-C-LANA / FAM-LBS DNA fluorescence polarization, percent change from plate compound-well median; series mostly up to 35 µM; activity change, negative = inhibition: at the top concentration.

Activity change, negative = inhibition, inactive:
Cc1cc(NS(=O)(=O)c2ccc(Nc3nc(-c4sc(N)nc4C)cs3)cc2)no1 -10.2%
COC(=O)c1ccc(Oc2nc(Nc3ccc(F)cc3)nc(N3CCCC3)n2)cc1 -0.261%
O=C(O)C(c1ccccc1)N1C(=O)/C(=C\c2ccc(-c3cccc(Cl)c3)o2)SC1=S (stereo not given) -13.5%
O=C(c1cnn2c(-c3ccccc3)cc(-c3ccccc3)nc12)N1CCN(Cc2ccccc2)CC1 -0.43%
CCc1ccc(N2CC(C(=O)OCC(=O)N(CC)c3c(N)n(Cc4ccccc4)c(=O)[nH]c3=O)CC2=O)cc1 (stereo not given) -2.35%
COc1ccc(Cn2nnc3c(=O)[nH]c(C4CCCN(C(=O)c5ccccc5)C4)nc32)cc1 (stereo not given) -4.65%
Cn1cc(C(=O)c2ccc(Cl)cc2Cl)cc1C(=O)N/N=C(\N)COc1ccccc1 -0.182%
NNc1nc(-c2ccccc2)cs1 0.892%
FC(F)(F)c1nnc(-c2ccccc2)nc1N1CCCC1 1.81%
CCn1c(-c2ccc([N+](=O)[O-])cc2)n[nH]c1=S 4.45%
O=c1oc2ccccc2nc1/C=C(\O)c1ccc(Br)cc1 -14.8%
Cc1c(Cl)cccc1NS(=O)(=O)c1ccc2c(c1)C1C=CCC1C(c1ccc(C(=O)O)cc1)N2 (stereo not given) -9.15%
Cc1ccc(-c2nnn(CC(=O)NC3CCN(Cc4ccccc4)CC3)n2)cc1 -2.48%
CCOC(=O)C(C)(C)N(Cc1ccccc1C)S(=O)(=O)c1ccc(Cl)c([N+](=O)[O-])c1 -3.4%
Cc1noc(C)c1CSCC(=O)Nc1nc2c(F)cc(F)cc2s1 -1.36%
CN1CCN(C(=S)c2ccc(N(C)C)cc2)CC1 1.86%
O=C1C=C(c2ccoc2)N2CCC[C@H]2C1 -8.87%
CCN(C(=O)COC(=O)c1nc2nc(C)cc(C)n2n1)C1CCCCC1 0.538%
CC(C)N(C(=S)Nc1cccnc1)c1ccccc1 -1.45%

outcome, inactive:
O=C1c2c(O)ccc(O)c2C(=O)c2c(NCCNCCO)ccc(NCCNCCO)c21
